D2 PAM-1: potentiates the human D2 dopamine receptor allosterically | 0.23% of 360,000 active | potentiation, % (test concentration not listed) | P14416 | DiscoveRx D2 beta-arrestin cells, luminescence, 90 min; 100% = 57 uM dopamine signal; in the data active means potentiation above about 50%; inconclusive means mostly about 30% to 49%
Target sequence (P14416 whole entry, looked up): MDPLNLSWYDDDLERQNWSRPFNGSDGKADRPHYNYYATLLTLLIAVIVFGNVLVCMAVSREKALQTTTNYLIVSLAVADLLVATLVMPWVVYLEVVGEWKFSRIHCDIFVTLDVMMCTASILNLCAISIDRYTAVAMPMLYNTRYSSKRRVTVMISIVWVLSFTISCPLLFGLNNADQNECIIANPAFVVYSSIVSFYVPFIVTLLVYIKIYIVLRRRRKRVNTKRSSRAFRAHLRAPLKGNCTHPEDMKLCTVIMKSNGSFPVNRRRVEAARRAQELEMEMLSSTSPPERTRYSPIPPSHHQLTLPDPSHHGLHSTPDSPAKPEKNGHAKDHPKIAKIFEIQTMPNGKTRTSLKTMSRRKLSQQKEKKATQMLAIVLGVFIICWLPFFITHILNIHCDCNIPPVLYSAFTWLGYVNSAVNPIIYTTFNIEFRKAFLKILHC
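D2 cells co-treated with compound plus 50 nM dopamine (EC20) for 90 min at 37 deg C to detect potentiation. Beta-arrestin recruitment was read as enzyme-fragment luminescence after 1 h at ambient temperature. Full response was set by 57 uM dopamine.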
D2 ag-1: D2 dopamine receptor (human) agonism; P14416; HEK293 T-REx D2 cells, calcium flux agonist mode; activation, % at 2 µM; 0.53% of 340,000 active;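 active means activation over 3 SD above normal in the single-dose calcium agonist read, cut at about 30% in these data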; further: 0% is about no effect
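HEK293 Trex D2 cells, tetracycline-induced, o/n 30 C 5% CO2; no-wash Ca dye, RT 30–90 min; 10-cycle baseline, 23 nl cpd added, kinetic Ca read 180 s; agonist hits = positive Ca response.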
D2 PAM-2: D2 dopamine receptor (human) potentiation; P14416; HEK293 T-REx D2, calcium flux, EC20 dopamine potentiation; potentiation, % at 10 µM; 0.34% of 340,000 active; AID 485347;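 active means potentiation over 3 SD above the plate norm, cut at about 30% in these data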; further: 0% is about no effect
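Primary screen. Calcium kinetics in induced HEK293 T-REx D2 cells: compound pre-addition 180 s, EC20 dopamine, 180 s more.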
D2 ag-2: activates the human D2 dopamine receptor | 0.084% of 360,000 active | P14416 | DiscoveRx PathHunter D2 beta-arrestin, luminescence, 90 min; 100% = 57 uM dopamine signal | activation, % (no concentration beside the values); in the data active means activation above about 40%; inconclusive means between about 15% and that limit
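DiscoveRx PathHunter D2 beta-arrestin cells (2,100/well) attached overnight, then compound-stimulated 90 min at 37 C in HBSS/10 mM HEPES/0.1% Tween-20 buffer; beta-galactosidase complementation read by luminescence after 1 h at ambient temperature. Dopamine 57 uM final (EC100) as control.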
D2 antagonist: antagonists of human D2 dopamine receptor | HEK293 TREx D2 cells, calcium flux, dopamine EC80 | inhibition, % at 10 µM | AID 485344 | 2% of 340,000 active | P14416; in the data active means inhibition above about 30%; inactive means below that, where a call was filed; further: 0% is about no effect
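Overnight-induced (tetracycline, 30 C) HEK293 T-REx cells carrying force-coupled D2 receive a no-wash calcium dye, then compound, then EC80 dopamine at 180 s; signals are read kinetically throughout.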
* hit, by the source's call; ? = inconclusive; . = no result given. Most compounds without a hit are left out; they make up all but 2.4% or so of the library.

SMILES	D2 PAM-1	D2 ag-1	D2 PAM-2	D2 ag-2	D2 antagonist
CCN(CC)CCNC(=O)c1cc([N+](=O)[O-])c(N(C)C)cc1OC	-14	-1	-21	-2	94*
Cc1ccc(NC(=O)CCNC(=O)Nc2ccccc2)cc1S(=O)(=O)N(C)C	-5	0	2	-3	17
COc1ccc(Cl)c(N2CCN(CCCNC(=O)Nc3ccc(C)cc3)CC2)c1	-24	-1	-23	3	36*
Cc1cc2c(cc1S(=O)(=O)Nc1cccc(F)c1)n(C)c(=O)c(=O)n2C	2	-1	3	-1	-5
Cc1cc(NC(=O)CSc2nnc(-c3cccnc3)n2Cc2ccccc2)no1	-33	0	-5	-2	-31
N#C/C(=C/c1ccc(N2CCCCC2)o1)C(=O)Nc1ccc2ccccc2c1	-17	106*	-15	-9	47*
C/C(=N/NC(=O)CN(c1ccccc1)S(=O)(=O)c1ccccc1)c1ccccc1O	-78	1	-17	1	52*
O=C(Nc1ccno1)Nc1ccc(Cl)cc1Cl	62*	0	5	?	-3
Cc1ccc(C)c(N2CCN(CCCc3ccccc3)CC2)c1	-5	2	-25	-6	51*
CCOC(=O)c1ccc(N2C(=O)c3n[nH]c(-c4ccco4)c3C2c2ccccc2OC)cc1 (stereo unspecified)	.	0	-2	.	.
Cc1nn2cc(-c3ccc(OC(C)C)cc3)nc2s1	.	-1	-8	.	.
CNC(=O)c1nnc(Cc2ccc(F)cc2)o1	-2	-1	0	-5	58*
O=C(Nc1ccc(Cl)c(-c2nc3ccccc3o2)c1)c1cccc2c(Cl)cccc12	.	0	0	.	.
C/C=C(\C)C(=O)Nc1cccc(C2=NOC3(C2)C[C@H](C(N)=O)N(C(=O)c2cc([N+](=O)[O-])cc([N+](=O)[O-])c2)C3)c1 (stereo partly specified)	71*	0	-6	12	14
CCNc1c2c3c(cccc3n(C)c1=O)C(=O)c1ccccc1-2	-5	112*	-9	0	21
C/C(=N\OC(=O)Nc1ccc(Cl)cc1)c1ccc(F)c(F)c1	-17	-1	-26	11	41*
COCc1cc(=O)n2[nH]c(SCc3ccccc3)nc2n1	-20	-1	2	-4	5
COc1ccc(-c2noc(-c3ccccc3NC(=O)c3cc(OC)c(OC)c(OC)c3)n2)cc1	.	1	1	.	.
CCOc1ccc(NS(=O)(=O)c2ccc(OCC(=O)N3CCCC3)cc2)cc1	3	0	11	2	51*
Cc1ccccc1-n1nc(CO)c(C(=O)NCc2cccs2)n1	.	.	-8	.	.
COc1cccc(CNS(=O)(=O)c2ccc3c(c2)N(C(C)=O)CCO3)c1	-20	0	-19	-3	61*
CCOC(=O)N1CCC(NCCNC(=O)c2cccc(F)c2)CC1	-21	6	-24	-2	60*
COc1ccc(S(=O)(=O)N(C)C)cc1NC(=O)CCCSc1ccccc1	-19	-1	.	-4	48*
COCCNC(=O)/C(C#N)=C/c1ccc(N2CCOCC2)o1	-25	13	0	-3	-12
O=C(Nc1ccc(F)c(Cl)c1)c1cc(S(=O)(=O)N2CCCc3ccccc32)ccc1F	.	0	2	.	.
SMILES	D2 PAM-1	D2 ag-1	D2 PAM-2	D2 ag-2	D2 antagonist
O=C(O)/C(=C\c1cccc(F)c1)c1ccc(S(=O)(=O)N2CCCCC2)s1	10	-1	6	-6	-11
CCCCNCCOCCOc1ccc(C)cc1[N+](=O)[O-]	-16	-1	-31	-1	-1
Cc1ccc(C(CC(=O)O)NC(=O)CN2C(=O)c3ccccc3C2=O)cc1 (stereo unspecified)	-8	1	0	-7	43*
CN1CCN(CCCN2c3ccccc3Sc3ccc(C(F)(F)F)cc32)CC1	-29	1	-30	-3	79*
CN(Cc1c(C(=O)N/N=C/c2ccc(F)cc2)nnn1-c1nonc1N)C1CCCCC1	-1	-1	-8	-3	10
Cc1ccc2c(c1)-c1nc(-c3ccc4c(c3)NC(=O)CO4)cc(-c3ccc(Cl)cc3)c1CO2	.	0	14	.	.
O=C1CC(c2nc3ccccc3[nH]2)CN1c1cccc(C(F)(F)F)c1 (stereo unspecified)	-8	1	-5	-1	33*
COc1ccc(S(=O)(=O)c2cnc3ccc(Cl)cc3c2N2CCCCC2C)cc1 (stereo unspecified)	.	0	18	.	.
CC(Sc1nc(O)c(-c2ccccc2)c(=O)[nH]1)C(=O)Nc1ccc(Cl)cc1 (stereo unspecified)	-9	-2	3	3	-32
CCN1CCN(c2ccc([N+](=O)[O-])c(Sc3nc4ccccc4[nH]3)c2)CC1	-21	-2	-25	-6	87*
O=C(COC(=O)c1cc(-c2cccs2)nn1-c1ccccc1)Nc1ccc(Cl)c([N+](=O)[O-])c1	-7	15	-3	-1	44*
C=C(C)c1cccc(C(C)(C)NC(=O)NC2CCN(Cc3ccccc3)CC2)c1	-26	0	-31	-6	89*
Cc1ccc(/C=N\NC(=O)c2ccc3c(c2)OCO3)o1	-16	0	-24	-1	32*
CC(=O)Nc1ccc(S(=O)(=O)N2CCN(Cc3ccccn3)CC2)cc1	-10	4	1	-1	23
Cc1cc2ncn(C3CC(=O)N(Cc4ccccc4)C3=O)c2cc1C (stereo unspecified)	11	0	39*	3	-15
Cc1cc(F)ccc1NC(=O)CCS(=O)(=O)c1cc2c(cc1C)NC(=O)CO2	.	1	-4	.	.
CS(=O)(=O)N1CCN(c2ccccc2NC(=O)c2cccnc2Cl)CC1	-5	0	-1	-4	33*
COc1ccccc1NC(=O)CSc1nc(-c2ccc(C(C)(C)C)cc2)c(C#N)c(=O)[nH]1	.	-1	-1	.	.
COc1ccc(C)cc1NC(=O)NCc1ccc2c(c1)CCN2C(=O)c1ccccc1	.	-1	-14	.	.
Cc1cccc(C)c1NC(=S)N(C)CCc1ccccn1	-11	0	0	-7	-22
CCN(C(=O)c1ccc2c(c1)OCO2)C1CCS(=O)(=O)C1 (stereo unspecified)	-15	1	-18	-2	39*
CCc1nnc(NC(=O)CSc2nnc(Cc3ccccc3)o2)s1	0	0	-1	1	6
Oc1ccccc1N1CCN(C(c2ccccc2)c2ccccc2)CC1	-3	0	-2	-4	30*
Cc1ccc2oc(C(F)(F)C(F)F)cc(=O)c2c1	-5	0	7	-3	1
COc1ccc2c(c1)NC(c1ccc(OCC(C)C)cc1)=NC(c1ccncc1)=N2	.	-1	-5	.	.
